ATXN viability – reduces viability in counter-screen for ATXN expression inhibitors; AID 651635; Potency, µM (titrated, usually from 56.7 µM), actives largely listed as cytotoxic; hit rate 0.49% among 400,000; S2 cells (HEK-293 line with an ATXN2-luciferase reporter) viability, CellTiter-Fluor protease fluorescence, 24 h; also: nearly all actives have a fitted effect of over 40% in size
TGFb SMAD3 inh – blocks TGF-b signaling | Potency, µM (top dose mostly 46.1 µM), for the others: at the top dose activity, negative = inhibition, usual class: inhibitors | HepG2 CAGA-GFP TGF-b/SMAD3 reporter, GFP fluorescence, 18 h; TGF-beta stimulated, 500 pg/mL final | hit rate 1.2% among 410,000; also: % is scaled to controls: 0 for no effect and ±100 for the full control effect; nearly all actives have a fitted effect of over 65% in size
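TGF-beta reporter screen: HEPG2 CAGA-GFP, 1% FBS, 500 pg/mL TGF-beta final, 18 h; per-cell GFP summed per well; curves fitted and categorized by class.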
HT1080-NT tox – kills 2HG-producing HT-1080-NT fibrosarcoma cells | hit rate 1.6% among 360,000 | Potency, µM (titrated, usually from 46.1 µM), without a hit: at the highest dose activity, negative = less viability, actives largely listed as cytotoxic | HT-1080-NT fibrosarcoma viability, CellTiter-Glo ATP luminescence, 48 h | AID 686970;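 also: NT is the 2HG producing partner of a matched IDH1 knockdown line; 0% = DMSO-treated cells and -100% = media-only wells without cells; nearly all actives have a fitted effect of over 55% in size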
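Toxicity toward the 2HG-producing NT line was scored as %Activity, normalised to DMSO and no-cell wells, from CellTiter-Glo luminescence after 48 hours' treatment.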
HepG2 tox – HepG2 cytotoxicity, counter-screen for TGF-b inhibitors; HepG2 CAGA-GFP viability, ATP luminescence, 18 h; Potency, µM (series often up to 46.1 µM), for inactives: at the highest dose activity change, negative = cytotoxicity, most hits filed as cytotoxic; hit rate 0.76% among 410,000; AID 588856
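HepG2 CAGA-GFP cells (1000/well, DMEM with 1% FBS) received compound, then TGF-beta at 500 pg/mL final, and were incubated 18 hours at 37 degrees C. Viability was read by CellTiter-Glo luminescence. Media-only wells were set as complete cell-killing and DMSO as no toxicity.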
ATXN2 expr inh – inhibitors of ATXN2 expression | HEK-293 ATXN2-luciferase reporter, luminescence, 24 h | Potency, µM (highest dose often 57 µM), inactives show at the top dose activity change, negative = inhibition, most hits filed as inhibitors | hit rate 0.72% among 360,000 | AID 1745845; also: % is scaled to controls: 0 for no effect and ±100 for the full control effect; nearly all actives have a fitted effect of over 55% in size
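qHTS (up to 57 uM final) was run with 24 h compound exposure of reporter cells at 37 °C. Each well was multiplexed: SteadyGlo luminescence measured ATXN2-luciferase expression after a fluorogenic Gly-Phe-AFC viability readout (25 uM final).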
HT1080 IDH1KD tx – kills HT-1080 cells with IDH1 knockdown; HT-1080 IDH1 knockdown viability, ATP luminescence, 48 h; AID 686971; Potency, µM (titrated, usually from 46.1 µM), inactives show at the highest dose activity, negative = toxicity, hits mostly cytotoxic; hit rate 2% among 360,000;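 also: 0% = DMSO wells and -100% = cell-free medium wells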
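Using the IDH1-knockdown HT-1080 line run in the same batch and compound series as the NT line, viability after 48 h at 37 °C was determined by CellTiter-Glo luminescence and expressed as % activity.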
Starred values were filed as active, the others as inactive; i = inactive; ? = inconclusive; nt = no result given; [ ] = dose if it differs, or a comment. Hits are enriched below; roughly 3.8% of the tested compounds scored in any of these assays. Calls follow the shape of the dose curve; as a rule, active = well fitted curve in the direction sought with a large enough effect; inconclusive = small, poorly fitted or top-dose-only effect, or another doubt; inactive = no such curve, though single readings can be large; an effect the other way counts as inactive or inconclusive. Potency is read from the fitted curve at half-maximal effect.

SMILES	ATXN viability	TGFb SMAD3 inh	HT1080-NT tox	HepG2 tox	ATXN2 expr inh	HT1080 IDH1KD tx
Cc1nc(Nc2cnc(/C=C/c3cc(C(=O)Nc4cccc(C(F)(F)F)c4)ccc3C)cn2)cc(N2CCNCC2)n1	i	?	?	-106%	16µM*	?
Cc1ccc(NC(=O)c2nc(S(=O)(=O)Cc3ccccc3)ncc2Cl)cc1	?	?	18µM*	22µM*	?	6.5µM*
O=[N+]([O-])c1ccc(Sc2nnnn2-c2ccccc2)c(Cl)c1	i	-25%	8.9µM*	-95%	6%	10µM*
CCOc1ccc2[nH]c(=O)c(CN(CC3COCCO3)C(=O)c3ccco3)cc2c1 (stereo unspecified)	i	1%	1%	-46%	-1%	-1%
CCC(Cc1ccccc1)NC(=O)Cn1ncc2c3ccccc3n(Cc3ccccc3)c2c1=O (stereo unspecified)	?	-12%	nt	0%	0%	nt
OCCN1CCN(c2ncnc3c2c(-c2ccccc2)cn3-c2ccc(Br)cc2)CC1	i	1%	16µM*	-1%	-30%	23µM*
CC[N+]1(C)CCC(O)(c2ccc(OC)cc2)C(C(=O)c2ccc(OC)cc2)C1 (stereo unspecified)	?	?	?	-101%	?	4.6µM*
CCc1nc2cc(C(=O)N(C)C3CCOC3)cc(NC(=O)c3ccccc3OC)c2n1C (stereo unspecified)	i	nt	nt	nt	nt	nt
CC(=O)Nc1cc(-c2ccccc2CN(C)C)cn2c(-c3ccc(C(C)=O)cc3)cnc12	i	-19%	18µM*	-14%	-10%	?
C#CCOCCOCCOCCNc1nc(N2CCN(C(=O)CCCCCCCCCCNC(=O)[C@@H](CCSC)n3cc(CCO)nn3)CC2)nc(N2CCN(C(=O)CCCCCCCCCCNC(=O)[C@H]([C@@H](C)CC)n3cc(CCCCN=C(N)N)nn3)CC2)n1	16µM*	?	?	-76%	?	?
Cc1cccc2sc(N(CCCN(C)C)C(=O)c3nc4ccccc4s3)nc12	?	0%	1%	-48%	-28%	-1%
COc1ccc2[nH]c(CN3CCC(CO)(CCOc4ccccc4)CC3)c(C)c2c1	i	?	15µM*	-11%	52%	23µM*
CCc1nn(CC(=O)NCCN(CC)CC)c(=O)c2cc3occc3n12	i	-12%	nt	-9%	-3%	nt
COc1ccc(COc2cc(-c3cccc(OC)c3)nc3ccc(NC(=O)c4ccc(Cl)cc4)cc23)cc1	?	-3%	?	0%	-19%	?
CCOc1ccc(CNC(=O)c2ccc3nc(Cc4ccc(OC)cc4)oc3c2)cc1OC	i	-24%	nt	-1%	-23%	nt
O=S(=O)(Nc1c(S(=O)(=O)c2ccccc2)c2nc3ccccc3nc2n1C1CCCCC1)c1ccccc1	i	?	?	-27%	-20%	16µM*
CCc1nn(CC(=O)N2CCN(c3cccc(OC)c3)CC2)c(=O)c2cc3occc3n12	i	0%	nt	2%	-2%	nt
Cc1onc(-c2c(F)cccc2Cl)c1C(=O)Nc1nccs1	i	-5%	-22%	-21%	1%	-1%
Cc1oc2c(c1C(=O)Nc1ccccc1Br)C1=NCCN1C=N2	i	?	nt	-7%	-22%	nt
COc1ccc(C(=O)c2ccc(Br)cc2)c(OC)c1OC	i	-10%	1%	-3%	17%	-17%
Cc1ccc(C)c(S(=O)(=O)N2CCN(C(=O)c3ccc(OCc4c(C)noc4C)cc3)CC2)c1	i	-20%	-3%	14µM*	0%	-9%
Cc1ccc(CN2C[C@H](Sc3ccccn3)C[C@H]2C(=O)Nc2ccc3sc(C)nc3c2)s1	i	nt	nt	nt	nt	nt
OC(c1ccc2c(c1)CN(Cc1cccn1-c1ncccn1)CCO2)C1CCCCC1 (stereo unspecified)	i	nt	nt	nt	nt	nt
Cc1ccc(/C=C2\SC(=S)N(CCCC(=O)NC3CCCC3)C2=O)cc1	i	9%	10%	-18%	13µM*	25%
Cc1cc(N(C)C)cc(C)c1N=Nc1cc[n+]([O-])cc1	11µM*	0%	-15%	-47%	nt	-7%
SMILES	ATXN viability	TGFb SMAD3 inh	HT1080-NT tox	HepG2 tox	ATXN2 expr inh	HT1080 IDH1KD tx
COc1ccc(/C=N/Nc2cc(C)nc3ccc(Br)cc23)cc1	?	11µM*	7.3µM*	6.3µM*	?	21µM*
C=CC(=O)Nc1ccc(N(C)c2ccnc(Nc3ccc(N4CCN(C)CC4)cc3)n2)cc1	14µM*	?	-28%	-3%	-37%	-22%
CN1C(=O)/C(=C2/C=Cc3ccccc3N2CCCS(=O)(=O)O)SC1=S	16µM*	2%	-2%	0%	13%	-16%
Cc1ccc(CCNC(=O)c2ccc3c(c2)N(Cc2ccc(F)cc2)CCS3)cc1	i	-9%	nt	-4%	0%	nt
COc1ccc(C(=O)c2ccc(Cl)c([N+](=O)[O-])c2)cc1	?	?	?	-27%	-21%	5.8µM*
Cc1[nH]n(-c2ccc([N+](=O)[O-])cc2)c(=O)c1C=NCCN1CCN(C(=O)c2ccc(Br)cc2)CC1	i	-2%	?	7.1µM*	-27%	?
COc1ccc(C)cc1-n1nnnc1SCc1cn2ccsc2n1	i	?	-15%	1%	-7%	-16%
Cc1ccc2nc(-c3ccccc3C)c(CN(CC3CCCO3)C(=O)c3cccs3)cc2c1 (stereo unspecified)	i	nt	nt	nt	nt	nt
Cc1cc(-n2c(C)cc(C(=O)CCl)c2C)no1	?	8.9µM*	5.8µM*	11µM*	15%[11.3 µM]	7.3µM*
Cc1ccc(-c2nn(-c3ccccc3)cc2C(N)=O)o1	i	0%	4%	-19%	19%	2%
COc1ccc(C2=NOC(C(=O)NCc3cccs3)C2)cc1 (stereo unspecified)	i	9%	?	2%	10%	5.2µM*
CCOC(=O)c1cc(C)n(CC2CCC(C(=O)Nc3ccc(Cl)cc3)CC2)c1C (stereo unspecified)	nt	8.9µM*	nt	-25%	nt	nt
O=C(c1cccc(Cl)c1)N1c2ncnn2C2(CCCCC2)[C@@H]2CCCC[C@@H]21	i	-24%	nt	-57%	-36%	nt
O=C(N/N=C/c1cccc([N+](=O)[O-])c1)c1cc(-c2ccc3c(c2)OCO3)n[nH]1	i	?	2%	4%	-23%	-3%
CC(C)CC1C(=O)N(Cc2cn(CCC3OCCCO3)nn2)CCS(=O)(=O)N1Cc1ccc(-c2ccc(Cl)c(Cl)c2)cc1 (stereo unspecified)	32µM*	?	?	-56%	?	?
CCOC(=O)C1CCCN(C(=O)c2cnn(-c3ncc4c(n3)-c3ccccc3CCC4)c2C2CC2)C1 (stereo unspecified)	i	nt	nt	nt	nt	nt
Cc1c(C(=O)NCC2Cc3cccc(-c4cncnc4)c3O2)c(-c2ccccc2)nn1-c1ccccc1 (stereo unspecified)	i	nt	nt	nt	nt	nt
CCCOc1ccc(NC(=O)CC2C(=O)N(CC)C(=S)N2Cc2cccs2)cc1 (stereo unspecified)	i	?	?	-26%	-5%	20µM*
C/C(Cn1cnc([N+](=O)[O-])n1)=N\NC(=O)c1ccccc1	i	24%	14%	-2%	12%	0%
CC(=O)N1CCCC(c2cc(C(=O)Nc3ccccc3)no2)C1 (stereo unspecified)	i	4%	-4%	-27%	?	-16%
CCC(C)Sc1cc(-c2nc3ccccn3c2NC2CCCCC2)ccc1OC (stereo unspecified)	32µM*	?	26µM*	-117%	?	18µM*
COc1cc(NCCCCCCCN)c2ncccc2c1	i	?	-9%	-60%	-26%	0%
